Compound activity as filed in PubChem.
Pf growth 48h: Primary qHTS for delayed death inhibitors of the malarial parasite plastid, 48 hour incubation. P. falciparum luciferase growth in erythrocytes, 48 h. Potency, µM (titrated, usually from 28.7 µM), for the others: at the top dose activity change, negative = inhibition, usual class: inhibitors. hit rate 5.9% among 310,000; active = well fitted inhibition curve with a large enough effect; inconclusive = small, poorly fitted or top-dose-only effect, or another doubt; inactive = no such curve, though single readings can be large or run the other way; also: potency is read from the fitted curve at half-maximal effect; % is scaled to controls: 0 for no effect and ±100 for the full control effect
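Cell-based growth assay: transgenic P. falciparum expressing firefly luciferase, cultured in red cells within RPMI 1640 containing 0.5% w/v Albumax, 24 mM bicarbonate and gentamycin. A drop in luciferase activity indicates inhibition.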
NS1 inh: qHTS Assay for Inhibitors of Influenza NS1 Protein Function | Potency, µM (series often up to 46.1 µM), without a hit: top-dose activity, positive = more growth | hit rate 0.4% among 270,000; also: potency is read from the fitted curve at half-maximal effect; actives are rising curves; nearly all actives have a fitted effect of over 50% in size
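A cell-based growth assay was used: compounds that relieve NS1-induced slow growth of budding yeast raise OD600. Assay medium was yeast nitrogen base with ammonium sulphate and -URA supplement, pH 6.0, with 2% galactose.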
Shiga inhibitor: A qHTS for Small Molecule Inhibitors of Shiga Toxin; AID 2315, 2010; Vero cells, Shiga toxin protein synthesis inhibition reporter; hit rate 9.2% among 290,000; inhibition, % at 38.7 µM; in the data active = inhibition mostly above about 28%, no sharp cut-off; inactive = mostly below about 43%; also: 0% is about no effect
SARS PLP yeast: qHTS of Yeast-based Assay for SARS-CoV PLP; S. cerevisiae expressing SARS-CoV PLpro, growth rescue; Potency, µM (series often up to 32.9 µM), for the others: top-dose activity, positive = growth rescue, actives largely listed as activators; hit rate 0.19% among 330,000; also: potency is read from the fitted curve at half-maximal effect; 0% is about no effect; nearly all actives have a fitted effect of over 55% in size
CHX counter: Cycloheximide Counterscreen for Small Molecule Inhibitors of Shiga Toxin; cell reporter, cycloheximide protein synthesis inhibition counterscreen; max response, %; hit rate 12% among 300,000; AID 2314, 2010; in the data active = max response mostly above about 13%, no sharp cut-off; inactive = mostly below about 14%; also: read at 38.3 µM for the half of the compounds with a filed dose; 0% is about no effect
Pf growth 96h: Primary qHTS for delayed death inhibitors of the malarial parasite plastid, 96 hour incubation | Potency, µM (highest dose often 28.7 µM), without a hit: top-dose activity change, negative = inhibition, hits mostly inhibitors | hit rate 6.9% among 320,000 | P. falciparum luciferase reporter growth, 96 h; active = well fitted inhibition curve with a large enough effect; inconclusive = small, poorly fitted or top-dose-only effect, or another doubt; inactive = no such curve, though single readings can be large or run the other way; also: potency is read from the fitted curve at half-maximal effect; % is scaled to controls: 0 for no effect and ±100 for the full control effect
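Readout is luminescence from an integrated firefly luciferase in P. falciparum. Red cells, 2% hematocrit and 0.05% parasitemia final, were cultured with compound through two parasite generations (96 hours) at 37 C, 5% CO2.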
An asterisk follows results filed as active; ? = inconclusive; . = not tested or not shown; [ ] = another dose, or the depositor's remark. Shown are actives, neighbours in structure and some others; about 21% of the full set was active somewhere. Unless noted, calls follow the shape of the full dose curve.

SMILES	Pf growth 48h	NS1 inh	Shiga inhibitor	SARS PLP yeast	CHX counter	Pf growth 96h
Cc1oc(-c2ccc(Cl)cc2)nc1CN1CCC(C(=O)N2CCN(c3ccccn3)CC2)CC1	.	7%	.	.	.	.
Oc1c(Cl)cc(Cl)cc1CNc1nccs1	6%	-48%	-11	1%	-2	?
O=C(Nc1ccc(Cl)c(S(=O)(=O)Nc2ccccc2Cl)c1)c1cccs1	-1%	16%	-7	-64%	-4	-7%
CCc1sc(C(=O)Nc2cc(S(=O)(=O)N3CCOCC3)ccc2OC)cc1C	?	.	.	0%	.	?
Cc1cc(C)nc(NC(=O)CSc2nc3ccccc3s2)n1	.	-18%	83*	-4%	33*	12%
Cc1ccc2nc(NC(=O)CSCC(=O)OCC(=O)c3ccccc3)sc2c1	?	-8%	15	25%	18*	?
Cc1c(C(N)=O)sc2ncn(CC(=O)N(C)C3CCCCC3)c(=O)c12	-11%	9%	-5	0%	-4	-72%
Cc1cc(OCC(=O)NCCN2CCOCC2)c2c(C)c(C)c(=O)oc2c1	15%	-1%	8	-1%	-2	6%
CCOC(=O)c1cnc(SCc2nc(N)nc(Nc3ccc(C)cc3)n2)nc1N	?	4%	16	-11%	13*	.
C=CCn1c(C)cc(C(=O)COC(=O)c2ccc(N)c([N+](=O)[O-])c2)c1C	237%	3%	58*	-21%	55*	155%
Cc1ccc(NC(=O)COC(=O)CN2C(=O)NC3(CCCC3)C2=O)cc1F	-10%	.	.	3%	.	-6%
COc1ccccc1CCn1c(N)cc(=O)[nH]c1=O	-2%	5%	-3	16%	-2	3%
O=C(Cn1c(=O)[nH]c2sc3c(c2c1=O)CCCC3)NCC1CCCO1 (stereo not given)	23%	9%	14	-17%	-2	19%
COc1ccc(C2C(C(=O)c3ccco3)=C(O)C(=O)N2c2nnc(C)s2)cc1 (stereo not given)	22%	8%	76*	-1%	55*	?
CC1=CC(C)(C)N(C(=O)CSc2nnc(C)s2)c2ccc(C)cc21	-15%	-35%	-14	-2%	-3	?
Cc1csc(=O)n1CC(=O)Nc1ccc(C(C)C)cc1	51%	.	.	0%	.	142%
Cc1cccc(Nc2nc(CC(=O)O)cs2)c1	46%	.	105*	-11%	41*	?
Clc1ccc(-c2cn3cccnc3n2)cc1Cl	64%	-64%	61	-15%	26*	.
CCN1C(=O)[C@H]2[C@@H](c3ccc(-c4ccc5c(c4)OCO5)c(OC)c3)N[C@@](CC(C)C)(C(=O)OC)[C@H]2C1=O	6.6µM*	.	.	-2%	.	13µM*
Cc1cc(C(=O)N/N=C2\CCCC(=O)C2)c(C)n1-c1ccccc1	25%	5%	30*	12%	17*	45%
O=C(CC1(O)C(=O)N(Cc2cccc3ccccc23)c2ccccc21)c1cccnc1 (stereo not given)	.	-4%	-10	-8%	-1	3.7µM*
O=C(COC(=O)c1n[nH]c2ccccc12)Nc1ccc(S(=O)(=O)N2CCCC2)cc1	-8%	0%	-6	1%	-3	156%[5.75 µM]
COc1ccc(Nc2nnc(SCC(=O)NC(=O)Nc3ccc4c(c3)OCCO4)s2)cc1	8%	10%	41	1%	15*	-15%
COc1ccc(C)cc1NC(=O)C1COc2ccccc2O1 (stereo not given)	-3%	.	103*	-5%	38*	?
O=C(O)c1ccc(-c2nc3ccccc3[nH]2)cc1	15%	4%	-12	-4%	1	-2%
COCCCNCC(=O)Nc1ccc(OC(F)(F)F)cc1	4%	-14%	-5	-3%	-2	?
CN(c1ccc(O)cc1)S(=O)(=O)c1ccc2ccccc2c1	107%	-22%	77*	-8%	24*	84%
